Test results published in PubChem BioAssay (Tox21).
Records with an inconclusive call do not appear. Activity calls are given as the source filed them. Unless noted, calls come from the whole dose curve; as a rule, active = well fitted curve in the direction sought with a large enough effect in the repeat runs; inconclusive = weak or mixed curves; inactive = no such curve, though single readings can be large; an effect the other way counts as inactive or inconclusive.

Tests used:
[1] = qHTS assay for small molecule agonists of the p53 signaling pathway (AID 651631; calls by dose curve; note: nearly all actives have a fitted effect of over 15% in size)
In short: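 Agonist mode screen using a stably integrated beta-lactamase gene under p53 response elements in HCT-116 cells. Compound exposure lasts 16 h at 37 °C; fluorescence intensity is measured following 2 h FRET substrate loading.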

[2] = qHTS assay for small molecules that induce genotoxicity in human embryonic kidney cells expressing luciferase-tagged ATAD5 (AID 651632); note: nearly all actives have a fitted effect of over 15% in size
In short: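 Concentration-response screen for ATAD5 upregulation in HEK293T luciferase reporter cells; 16 hr treatment at 37C, then luminescence after 30 min with Amplite at room temperature.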

[3] = qHTS assay for small molecule agonists of the p53 signaling pathway - cell viability (AID 651633; calls by dose curve;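 note: p53RE-bla HCT reporter cells with a stable beta-lactamase p53 reporter; series mostly up to about 83 µM; nearly all actives have a fitted effect of over 30% in size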)
In short: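 p53RE-bla cells were treated with compound for 16 hours at 37 C. Cytotoxicity was then measured as CellTiter-Glo luminescence after 30 min at room temperature.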

[4] = qHTS assay for small molecules that induce genotoxicity in human embryonic kidney cells expressing luciferase-tagged ATAD5 - cell viability (AID 651634; calls by dose curve; note: nearly all actives have a fitted effect of over 25% in size)
In short: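 15.5 hr compound or vehicle exposure of HEK293T cells expressing luciferase-tagged ATAD5 at 37C; live-cell protease activity is read by fluorescence after 30 min of CellTiter-Fluor.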

[5] = qHTS assay for small molecule disruptors of the mitochondrial membrane potential - cell viability (AID 720634; calls by dose curve;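 note: human HepG2 liver cancer cells; series mostly up to about 83 µM; nearly all actives have a fitted effect of over 20% in size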)
In short: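 In this qHTS format, HepG2 cells plated overnight were pinned with compound, incubated 1 hr, and assayed for ATP luminescence with CellTiter-Glo after m-MPI dye addition.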

[6] = qHTS assay to test for compound auto fluorescence at 590 nm (red) in HepG2 cells (AID 720674)
In short: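 HepG2 cells, 2,000 per well in MEM with 10% FBS, attached overnight at 37 C, then got 23 nL compound or DMSO. After 1 hr at 37 C, 5% CO2, red fluorescence was read at 540/590 nm against Rose Bengal sodium as reference.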

[7] = qHTS assay to test for compound auto fluorescence at 535 nm (green) in HepG2 cells (AID 720675)
[8] = qHTS assay to test for compound auto fluorescence at 460 nm (blue) in HEK293 cells (AID 720678)
In short: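 After cell attachment (4-5 hr, 37C), compounds were pinned onto HEK293 monolayers in 10% dialyzed FBS medium. The blue channel (405/460 nm) was read following overnight culture. Equivalency was calculated against triamterene.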

[9] = qHTS assay to test for compound auto fluorescence at 590 nm (red) in HEK293 cells (AID 720679)
In short: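 Plates of HEK293 cells (10% dialyzed FBS) are treated with 23 nL compound or DMSO vehicle after a 4-5 hr attachment period, incubated overnight at 37C, and read for red fluorescence at 540/590nm.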

[10] = qHTS assay to test for compound auto fluorescence at 460 nm (blue) in HEK293 cell free culture (AID 720681)
In short: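 Compounds were added to cell-free DMEM with 10% FBS and fluorescence read directly. The blue channel used 405 nm excitation and 460 nm emission, with triamterene as the reference fluorophore.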

[11] = qHTS assay to test for compound auto fluorescence at 535 nm (green) in HEK293 cell free culture (AID 720682)
In short: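 No cells present: wells hold DMEM supplemented with 10% FBS, into which compound or vehicle is pinned. Green emission is then recorded (485 nm excitation, 535 nm emission) and scaled to fluorescein.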

[12] = qHTS assay to test for compound auto fluorescence at 590 nm (red) in HEK293 cell free culture (AID 720683)
In short: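 Cell-free wells of DMEM with 10% FBS received compound, and intrinsic fluorescence was read at excitation/emission 540/590 nm. Values expressed as equivalence to Rose Bengal sodium.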

[13] = qHTS assay to test for compound auto fluorescence at 590 nm (red) in HepG2 cell free culture (AID 720684)
In short: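 Auto fluorescence equivalency versus Rose Bengal sodium, red channel Ex/Em 540/590 nm; compounds in cell-free MEM/10% FBS; DMSO vehicle control.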

[14] = qHTS assay to test for compound auto fluorescence at 460 nm (blue) in HepG2 cell free culture (AID 720685)
In short: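 Cell-free plates of MEM plus 10% FBS received 23 nL compound or DMSO vehicle; blue-channel (405/460 nm) intensity scored against triamterene as reference fluorophore.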

[15] = qHTS assay to test for compound auto fluorescence at 535 nm (green) in HepG2 cell free culture (AID 720686)
[16] = qHTS assay to test for compound auto fluorescence at 460 nm (blue) in HepG2 cells (AID 720687)
In short: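 HepG2 cells in MEM with 10% FBS, attached overnight at 37 C, were exposed to compound or DMSO for 1 hr at 37 C, 5% CO2. Blue fluorescence was read at 405/460 nm, with triamterene as reference fluorophore.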

[17] = target: Glucocorticoid receptor (Homo sapiens) (UniProt P04150); test: qHTS assay to identify small molecule agonists of the glucocorticoid receptor (GR) signaling pathway (AID 720691; active = well fitted activation curve with a large enough effect in the signal ratio in the repeat runs, not every such curve was filed as active; the % refers to the signal ratio)
In short: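 Measures GR pathway activation through a GRE-beta-lactamase reporter stably integrated in HeLa cells, with 18 h compound treatment at 37 C and fluorescence detection using a FRET substrate.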

[18] = target: Glucocorticoid receptor (Homo sapiens) (UniProt P04150); test: qHTS assay to identify small molecule antagonists of the glucocorticoid receptor (GR) signaling pathway (AID 720692; active = well fitted inhibition curve with a large enough effect in the signal ratio in the repeat runs, not every such curve was filed as active; the % refers to the signal ratio)
In short: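 Tox21 10K library screened in concentration-response for blockade of dexamethasone (5 nM final)-induced GRE-bla reporter activity in HeLa cells; 18 h treatment, fluorescence read.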

[19] = qHTS assay for small molecule disruptors of the mitochondrial membrane potential (AID 720635)
In short: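 HepG2 cells exposed to compound 1 hr at 37C, then Mito-MPS dye 30 min. Ratio read of aggregate (540/590 nm) versus monomer (490/535 nm) fluorescence.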

[20] = qHTS assay to test for compound auto fluorescence at 535 nm (green) in HEK293 cells (AID 720680)
% is set by controls: 0 for no effect and ±100 for the full control effect.

Glucocorticoid receptor (Homo sapiens), sequence (P04150 whole entry, looked up): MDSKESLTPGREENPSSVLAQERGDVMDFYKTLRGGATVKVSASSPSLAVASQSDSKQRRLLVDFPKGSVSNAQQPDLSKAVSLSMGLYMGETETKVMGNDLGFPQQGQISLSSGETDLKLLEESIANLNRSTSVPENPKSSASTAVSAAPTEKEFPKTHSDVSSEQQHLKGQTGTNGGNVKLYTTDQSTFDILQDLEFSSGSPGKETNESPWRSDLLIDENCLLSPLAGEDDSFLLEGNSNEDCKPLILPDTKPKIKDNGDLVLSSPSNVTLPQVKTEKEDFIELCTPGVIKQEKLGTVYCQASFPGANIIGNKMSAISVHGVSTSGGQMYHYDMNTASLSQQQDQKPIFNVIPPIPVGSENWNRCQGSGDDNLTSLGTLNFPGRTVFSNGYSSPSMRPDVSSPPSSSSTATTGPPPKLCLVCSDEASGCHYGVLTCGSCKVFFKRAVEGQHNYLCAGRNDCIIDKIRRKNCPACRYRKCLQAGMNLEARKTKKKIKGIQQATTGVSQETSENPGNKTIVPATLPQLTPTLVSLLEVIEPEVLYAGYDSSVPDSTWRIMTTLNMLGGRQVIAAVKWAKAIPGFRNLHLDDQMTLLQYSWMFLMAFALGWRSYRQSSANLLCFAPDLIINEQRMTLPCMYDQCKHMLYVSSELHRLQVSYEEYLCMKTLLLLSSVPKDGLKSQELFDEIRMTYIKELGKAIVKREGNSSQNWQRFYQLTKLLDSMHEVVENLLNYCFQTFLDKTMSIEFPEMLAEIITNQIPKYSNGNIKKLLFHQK

Nc1ccc(C(=O)NCC(=O)O)cc1
inactive: Potency [1] | Potency [2] | outcome [3] | outcome [4] | outcome [5] | fluorescence, relative to Rose Bengal [6] 0.477% [at 18.6 µM] | fluorescence, % of fluorescein control [7] 0.0596% [at 18.6 µM] | fluorescence, % of triamterene [8] -0.0255% [at 18.6 µM] | fluorescence, % of fluorescent control [9] -0.524% [at 18.6 µM] | fluorescence, % of fluorescent control [10] 0.0205% [at 18.6 µM] | activity change [11] -0.0258% [at 18.6 µM] | fluorescence, % of fluorescent control [12] -0.0926% [at 18.6 µM] | fluorescence, % of Rose Bengal [13] -0.0233% [at 18.6 µM] | fluorescence, % of fluorescent control [14] -0.124% [at 18.6 µM] | fluorescence, % of fluorescein control [15] 0.0021% [at 18.6 µM] | fluorescence, % of fluorescent control [16] -0.0546% [at 18.6 µM] | Potency [17] | outcome [18]

CCCCCCC(=O)c1ccccc1
inactive: Potency [2] | outcome [3] | outcome [4] | outcome [5] | Potency [19] | outcome [6] | outcome [7] | outcome [8] | outcome [9] | outcome [20] | outcome [10] | outcome [11] | outcome [12] | outcome [13] | outcome [14] | outcome [15] | outcome [16]

C=CCCCCCCCCOC(C)=O
inactive: Potency [2] | outcome [3] | outcome [4] | outcome [5] | Potency [19] | outcome [6] | outcome [7] | outcome [8] | outcome [9] | outcome [10] | outcome [11] | outcome [13] | outcome [14] | outcome [15] | outcome [16]

CC(C)OCCO
inactive: Potency [2] | outcome [3] | outcome [4] | outcome [5] | Potency [19] | outcome [6] | outcome [7] | outcome [8] | outcome [9] | outcome [20] | outcome [10] | outcome [11] | outcome [12] | outcome [13] | outcome [14] | outcome [15] | outcome [16] | Potency [17] | outcome [18]

NS(=O)(=O)c1cc2c(cc1C(F)(F)F)NCNS2(=O)=O
inactive: Potency [2] | outcome [3] | outcome [4] | outcome [5] | Potency [19] | fluorescence, relative to Rose Bengal [6] 0.362% [at 18.6 µM] | fluorescence, % of fluorescein control [7] -0.0771% [at 18.6 µM] | fluorescence, % of triamterene [8] -0.352% [at 18.6 µM] | fluorescence, % of fluorescent control [9] -0.333% [at 18.6 µM] | fluorescence, % of fluorescein [20] -0.0035% [at 18.6 µM] | fluorescence, % of fluorescent control [10] 0.05% [at 18.6 µM] | activity change [11] 0.0709% [at 18.6 µM] | fluorescence, % of Rose Bengal [13] -0.188% [at 18.6 µM] | fluorescence, % of fluorescent control [16] -0.066% [at 18.6 µM] | Potency [17]

CN(C)c1cc(NC(=O)CNC(C)(C)C)c(O)c2c1C[C@H]1C[C@H]3[C@H](N(C)C)C(=O)C(C(N)=O)=C(O)[C@@]3(O)C(=O)C1=C2O
inactive: Potency [1] | Potency [2] | outcome [3] | outcome [4] | outcome [6] | outcome [8] | outcome [9] | outcome [10] | outcome [11] | outcome [12] | outcome [13] | outcome [14] | outcome [15] | outcome [16]

Cc1ccc(OC(=O)CC(C)C)cc1
inactive: Potency [2] | outcome [3] | outcome [4] | outcome [5] | Potency [19] | outcome [6] | outcome [8] | outcome [9] | outcome [20] | outcome [10] | outcome [11] | outcome [12] | outcome [13] | outcome [14] | outcome [16] | Potency [17]

COC(=O)N/N=C/c1c[n+]([O-])c2ccccc2[n+]1[O-]
inactive: Potency [2] | outcome [3] | outcome [4] | outcome [5] | Potency [19] | outcome [6] | outcome [7] | outcome [8] | outcome [9] | outcome [20] | outcome [10] | outcome [11] | outcome [12] | outcome [13] | outcome [14] | outcome [15] | outcome [16]

CCC(C)c1nccnc1OC (stereo unspecified)
inactive: Potency [2] | outcome [3] | outcome [4] | outcome [5] | Potency [19] | outcome [6] | outcome [7] | outcome [8] | outcome [9] | outcome [20] | outcome [10] | outcome [11] | outcome [12] | outcome [13] | outcome [14] | outcome [16] | outcome [18]

O=C[C@@H](O)[C@H](O)[C@H](O)CO
inactive: Potency [1] | Potency [2] | outcome [3] | outcome [4] | outcome [6] | outcome [8] | outcome [9] | outcome [10] | outcome [11] | outcome [12] | outcome [13] | outcome [15] | outcome [16]

O=Cc1ccccc1S(=O)(=O)O
inactive: Potency [2] | outcome [3] | outcome [4] | outcome [5] | Potency [19] | outcome [6] | outcome [7] | outcome [8] | outcome [9] | outcome [20] | outcome [10] | outcome [11] | outcome [12] | outcome [13] | outcome [15] | outcome [16] | Potency [17] | outcome [18]

C=CC(=O)OCCOCCOCC
inactive: Potency [2] | outcome [3] | outcome [4] | outcome [5] | Potency [19] | outcome [6] | outcome [7] | outcome [8] | outcome [9] | outcome [20] | outcome [10] | outcome [11] | outcome [12] | outcome [13] | outcome [14] | outcome [15] | outcome [16]

CC(=O)SCC(CC(=O)c1ccc(C)cc1)C(=O)O (stereo unspecified)
inactive: Potency [2] | outcome [3] | outcome [4] | outcome [5] | Potency [19] | outcome [6] | outcome [7] | outcome [8] | outcome [9] | outcome [20] | outcome [10] | outcome [11] | outcome [12] | outcome [13] | outcome [14] | outcome [15] | outcome [16] | Potency [17] | outcome [18]

N#Cc1ccccc1C#N
inactive: Potency [2] | outcome [3] | outcome [4] | outcome [5] | Potency [19] | outcome [6] | outcome [7] | outcome [8] | outcome [9] | outcome [11] | outcome [12] | outcome [13] | outcome [14] | outcome [15] | outcome [16]

CC(C)OC(=O)C(C(=O)OC(C)C)=C1SC=CS1
inactive: Potency [1] | Potency [2] | outcome [3] | outcome [4] | outcome [6] | outcome [8] | outcome [9] | outcome [10] | outcome [11] | outcome [12] | outcome [13] | outcome [14] | outcome [15] | outcome [16] | Potency [17] | outcome [18]
